In the library only some 1.1% were active in any assay of this set; here they are far more common.
HTR5A inv ctr – HTR5A inverse agonism, opioid heterodimer counter-screen. P47898. HTR5A cell line, luminescence. inhibition, % at 9.3 µM. 340,000 compounds, 0.083% hits. AID 504634; in the data active = inhibition mostly above about 23%, no sharp cut-off; inactive = mostly below about 18%;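 note: 0% = cells with DMSO and 100% = no-cell wells with DMSO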
MOR-DOR ag – OPRM1-OPRD1 heterodimerization agonism; activation, % at 9.3 µM; P35372+P41143; cells, luminescence; 340,000 compounds, 0.3% hits; in the data active = activation above about 18%;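 note: 0% = vehicle-treated cells and 100% = reference agonist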
Target sequence (P35372 whole entry, looked up): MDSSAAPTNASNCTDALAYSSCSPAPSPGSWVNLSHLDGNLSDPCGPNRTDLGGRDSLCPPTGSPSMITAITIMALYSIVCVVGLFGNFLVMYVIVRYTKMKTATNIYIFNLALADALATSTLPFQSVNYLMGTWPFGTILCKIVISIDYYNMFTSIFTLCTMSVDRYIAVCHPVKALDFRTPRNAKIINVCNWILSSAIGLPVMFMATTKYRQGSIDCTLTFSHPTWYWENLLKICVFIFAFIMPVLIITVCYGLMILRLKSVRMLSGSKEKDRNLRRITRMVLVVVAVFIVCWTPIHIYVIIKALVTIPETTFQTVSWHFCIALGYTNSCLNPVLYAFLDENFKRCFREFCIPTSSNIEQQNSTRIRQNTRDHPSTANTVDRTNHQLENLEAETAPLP
Target sequence (P41143 whole entry, looked up): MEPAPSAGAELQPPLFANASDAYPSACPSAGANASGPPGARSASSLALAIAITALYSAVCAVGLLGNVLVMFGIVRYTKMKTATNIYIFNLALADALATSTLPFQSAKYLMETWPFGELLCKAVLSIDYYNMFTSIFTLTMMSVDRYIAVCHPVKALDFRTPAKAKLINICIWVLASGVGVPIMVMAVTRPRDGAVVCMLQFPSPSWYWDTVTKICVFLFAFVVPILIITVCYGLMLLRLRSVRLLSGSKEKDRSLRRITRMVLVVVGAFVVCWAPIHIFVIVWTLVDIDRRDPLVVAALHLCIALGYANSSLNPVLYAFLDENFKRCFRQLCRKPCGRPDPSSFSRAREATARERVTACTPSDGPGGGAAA
HTR5A ag – HTR5A agonism, opioid heterodimer counter-screen; P47898; HTR5A agonist assay, luminescence, cell-based; activation, % at 9.3 µM; 340,000 compounds, 0.61% hits; AID 504692; in the data active = activation mostly above about 9.5%, no sharp cut-off; inactive = mostly below about 7.6%;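 note: 0% = cells with vehicle only and 100% = reference agonist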
MOR-DOR inv ag – mu-delta opioid heterodimer inverse agonism; AID 504357; cell-based MOR-DOR heterodimer luminescence; 340,000 compounds, 0.21% hits; P35372+P41143; inhibition, % at 9.3 µM; in the data active = inhibition above about 22%, passing the limit was not always enough;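 note: 0% = cells with DMSO and 100% = wells without cells with DMSO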
The depositor's hits bear a star.

SMILES | HTR5A inv ctr | MOR-DOR ag | HTR5A ag | MOR-DOR inv ag
CCC(C)NCCOCCOc1cc(C)c(Cl)c(C)c1 (stereo not drawn) | 4 | 1 | 12* | -4
Cc1ccc(C(NC(=O)Nc2ccccn2)C(Cl)(Cl)Cl)cc1F (stereo not drawn) | -16 | 6 | 12* | -51
Cc1cc(C(=O)CSc2nc(N)cc(=O)[nH]2)c(C)n1CC1CCCO1 (stereo not drawn) | 6 | -2 | -1 | 11
O=C(COc1cccc(Br)c1)NN=C1c2ccccc2-c2ccccc21 | -12 | -2 | 1 | 12
Cc1ccccc1NC(=O)CSc1nnc(-c2ccoc2C)n1CCc1ccccc1 | -10 | 0 | 1 | -2
COC(=O)Cn1cc(S(=O)(=O)NCc2ccc(C)cc2)c2cc([N+](=O)[O-])ccc21 | -12 | -4 | 3 | 20
Cn1c(=O)[nH]c(=O)c2c1nc(NC1CCCC1)n2Cc1ccccc1 | -38 | -2 | 10.0* | 8
O=C(O)COc1ccccc1/C=N/NC(=O)c1cc(-c2ccccc2)nc2ccccc12 | 22 | -1 | -4 | 7
COc1cc(C(=O)O/N=C(\N)c2ccc([N+](=O)[O-])cc2)cc(OC)c1OC | -11 | 10 | 4 | -74
Cc1cccc(C(=O)NC(=S)Nc2ccc(Cc3ccncc3)cc2)c1 | -32 | -1 | 12* | 8
O=C(Cc1ccc(Cl)cc1)Nc1cccc(C(=O)Nc2ccccc2C(=O)O)c1 | -6 | -2 | 2 | 9
O=S(=O)(CCNCc1cccs1)c1ccc(Cl)cc1 | -7 | -1 | -1 | 4
c1ccc(C(c2c[nH]c3ccccc23)c2c[nH]c3ccccc23)nc1 | -76 | 2 | 32* | -7
COc1ccc(-n2c3c(cc(C(=O)Nc4ccc(C)cc4)c2=O)C(=O)CCC3)cc1 | -27 | -3 | 12 | 14
CC1=Nc2cc(C(=O)NCCN3CCOCC3)ccc2Sc2c(C)ccc(C)c21 | 0 | -2 | 1 | 12
O=C(OCC(=O)N1CCOCC1)c1cc2ccccc2oc1=O | -6 | -4 | -5 | 16
S=C(Nc1ccc(Cl)c(Cl)c1)NC1CCN(Cc2ccccc2)CC1 | -23 | 23* | 12* | -135
CC(C)NC(=O)NC(=O)COC(=O)c1c2c(nc3ccccc13)CCC2 | -42 | 4 | 14* | -34
O=C(c1ccccc1Cl)N1N=C(c2cccs2)CC1c1cccc(O)c1 (stereo not drawn) | -1 | -2 | 11* | 12
CC(C)CNC(=O)COC(=O)c1c2c(nc3ccccc13)/C(=C\c1cccs1)CC2 | -2 | 21* | 1 | -104
CCN(CC)CCN(C(=O)/C=C/c1cccs1)c1nc2ccc(C)cc2s1 | -17 | 4 | 13* | -20
O=C(CCN1C(=O)/C(=C/c2ccccc2F)SC1=S)NCCCN1CCOCC1 | -5 | 0 | 13* | 1
O=C(CSc1nccn1-c1ccccc1)c1ccc(Br)cc1 | 0 | 7 | -1 | -30
Cc1ccc(S(=O)(=O)N2CCCCC2c2cccnc2)c(C)c1C (stereo not drawn) | -41 | 0 | 13* | 2
CC(C)(C)OC(=O)NCc1ccc(NC(=O)c2nc[nH]c2C(=O)N[C@@H](Cc2ccccc2)C(=O)OCc2ccccc2)cc1 | -105 | 41* | 25* | -228
SMILES | HTR5A inv ctr | MOR-DOR ag | HTR5A ag | MOR-DOR inv ag
CC1(c2ccc3noc(-c4cccc(F)c4)c3c2)OCCO1 | -26 | 13 | 11* | -61
Cc1c(C(=O)OCC(=O)Nc2ccc(S(N)(=O)=O)cc2)oc2c1ccc1ccccc12 | -21 | 10 | 12* | -48
COCCOC(=O)/C(C#N)=C/c1cn(Cc2ccccc2)nc1-c1cccnc1 | 1 | -2 | 0 | 11
O=c1[nH]c2cc3c(cc2cc1CN(Cc1cccnc1)C(=S)NCc1ccco1)OCCO3 | -20 | -1 | 1 | 4
COc1cccc(C=NNc2nc3ccccc3s2)c1OC | -40 | 6 | 9.7* | -30
O=C(NCC1CCCO1)c1ccc(NS(=O)(=O)c2cccs2)cc1 (stereo not drawn) | 3 | -3 | 0 | 17
O=C(COC(=O)Cc1ccc(Cl)cc1)NCc1ccc(F)cc1 | -25 | -3 | 10 | 12
CN1C(=O)c2ccccc2N(C)C1c1cccc(O)c1 (stereo not drawn) | -17 | -5 | 5 | 23
CCOc1ccc2nc(NC(=O)CN3CCC(n4nnc5cc(C(F)(F)F)ccc54)CC3)sc2c1 | -2 | -3 | 2 | 17
CCCCSc1ccc(NC(=O)c2cccnc2)cc1 | -12 | 0 | 12* | -2
CN(C)c1ccc(C(=O)/C=C/c2cccnc2)cc1 | -34 | -3 | 9.2* | 13
CCc1cc2c(COC(=O)c3cc(S(=O)(=O)N4CCOCC4)ccc3F)cc(=O)oc2cc1O | 0 | -3 | 0 | 12
CCN(CC)S(=O)(=O)c1ccc(OCC(=O)NCc2ccccc2)cc1 | -7 | -2 | -1 | 9
CC(C)C(C(=O)NC1=NCCS1)c1ccc(Cl)cc1 (stereo not drawn) | 16 | 1 | -2 | -7
CC(=O)N(c1ccccc1)C1CCCC1 | 8 | -2 | 1 | 13
Cc1cc(S(=O)(=O)Nc2ccc(C(=O)N3CCN(c4ccccc4O)CC3)cc2)ccc1F | -15 | 0 | 14* | -3
COc1cc(/C=N/n2cnnc2)ccc1Oc1nc(Cl)ncc1F | 9 | -1 | -3 | 5
Cc1ccc(S(=O)(=O)Nc2cccc(C(=O)N3CCN(c4ccccc4O)CC3)c2)cc1F | 6 | -2 | -2 | 12
O=C(CCl)N(c1ccccc1)C1CCCCC1 | 4 | 33* | 42* | -178
Cc1ccccc1C(=O)O/N=C(\N)c1ccc([N+](=O)[O-])cc1 | -32 | 8 | 9.3* | -38
COc1ccccc1Cc1noc(COc2cccc(C)c2C)n1 | -16 | 1 | 6 | -7
O=C(Cc1ccccc1F)Nc1ccc2c(c1)CCC2 | -26 | 0 | 9.6* | -3
CCCc1ccc2oc(C(=O)N3CCN(c4cnccn4)CC3)c(C)c2c1 | -33 | 3 | 13* | -16
CC1=CC(C)C2(CO)COC(c3ccc(O)cc3)C1C2C (stereo not drawn) | -9 | -2 | 3 | 12
CCCc1ccc2oc(C(=O)N3CCN(CCC(N)=O)CC3)c(C)c2c1 | -3 | -1 | 1 | 7
SMILES | HTR5A inv ctr | MOR-DOR ag | HTR5A ag | MOR-DOR inv ag
C=CCn1c(O)c(N=NC(=O)CNC(=O)Cc2ccccc2)c2ccccc21 | 13 | -3 | 11* | 16
COc1ccc(C(=O)N/N=C2/SCC(=O)N2Cc2ccc3c(c2)OCO3)cc1OC | -30 | 1 | -2 | -5
Cc1cccc(-c2cc3nc(-c4ccccc4)cc(N4CCC5(CC4)OCCO5)n3n2)c1 | 10 | 1 | 12* | -4
Nc1nc(N)c2c(ccc3nccc32)[nH]1 | -42 | -1 | 12* | 3
CCc1cc2c(COC(=O)c3cccc(NS(C)(=O)=O)c3)cc(=O)oc2cc1O | -16 | 10 | 12* | -86
CCOC(=O)c1[nH]c(C)c(C(=O)Nc2ccc(C)c(C)c2)c1C | -37 | -3 | 13* | 13
C(=C1c2ccccc2-c2ccccc21)c1ccncc1 | -35 | 0 | 8.9* | 1
Cc1cc2c(cc1C)N(CC(=O)N1CCCC1)C(=O)CC(c1ccccc1)=N2 | -15 | -1 | 4 | 5

Assay outcomes from PubChem BioAssay.
